Drawing on PubChem BioAssay (EPA / NIEHS), this text covers outcome and AC50 for 6 compounds.

Read-out in test [1]: Monokine induced gamma interferon (MIG), CXCL9 (gene 4283)
Nature of the test: BSK_hDFCGF_MIG: BioMAP Diversity Plus: hDFCGF Assay for Monokine induced gamma interferon (MIG) Biomarker Activity (AID 2283063). The settings on record: primary human foreskin fibroblasts; actives raise or lower the signal. The method in brief:
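ELISA read-out of MIG from primary human dermal fibroblasts 24 h post-dosing. Gain or loss of signal fitted bidirectionally, DMSO as baseline.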

Read-out in test [2]: Matrix Metallopeptidase 1 (MMP1), MMP1 (gene 4312)
Nature of the test: BSK_hDFCGF_MMP1: BioMAP Diversity Plus: hDFCGF Assay for Matrix Metallopeptidase 1 (MMP1) Biomarker Activity (AID 2283064). The settings on record: primary human foreskin fibroblasts; actives raise or lower the signal. The method in brief:
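MMP1 levels quantified by ELISA 24 h after dosing human dermal fibroblast cultures, with parallel SRB total-protein staining for overt cytotoxicity. Data fitted in both directions against DMSO baseline.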

Read-out in test [3]: Vascular cell adhesion molecule 1 (VCAM1), VCAM1 (gene 7412)
Nature of the test: BSK_hDFCGF_VCAM1: BioMAP Diversity Plus: hDFCGF Assay for Vascular cell adhesion molecule 1 (VCAM1) Biomarker Activity (AID 2283065).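 On AC50: VCAM-1 protein level quantified by ELISA after 24 h chemical exposure.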 As to conditions: primary human foreskin fibroblasts; actives raise or lower the signal. The method in brief: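 Primary human foreskin fibroblasts (hDFCGF system) were dosed with chemical and VCAM-1 was measured by ELISA 24 h later. Bidirectional curve fitting used DMSO as negative control and activity baseline.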

Read-out in test [4]: Plasminogen activator inhibitor-1 (PAI1), SERPINE1 (gene 5054)
Nature of the test: BSK_hDFCGF_PAI1: BioMAP Diversity Plus: hDFCGF Assay for Plasminogen activator inhibitor-1 (PAI1) Biomarker Activity (AID 2283066). As to conditions: primary human foreskin fibroblasts; actives raise or lower the signal. The method in brief:
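PAI-1 levels in human dermal foreskin fibroblasts were quantified by ELISA 24 h after dosing, with gain or loss analysed against DMSO. Overt cytotoxicity was checked by sulforhodamine B total-protein staining in parallel cultures.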

Read-out in test [5]: Intercellular Adhesion Molecule 1 (ICAM1), ICAM1 (gene 3383)
Kind of test: BSK_KF3CT_ICAM1: BioMAP Diversity Plus: KF3CT Assay for Intercellular Adhesion Molecule 1 (ICAM1) Biomarker Activity (AID 2283067). The settings on record: primary human keratinocytes with fibroblasts; actives raise or lower the signal. Put shortly: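 Human keratinocyte plus foreskin fibroblast primary co-culture was exposed to chemical for 24 h. ICAM-1 was then quantified by ELISA, and the data were fit bidirectionally against DMSO as the negative control and baseline.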

Read-out in test [6]: Interferon-gamma inducible Protein 10 (IP10), CXCL10 (gene 3627)
Kind of test: BSK_KF3CT_IP10: BioMAP Diversity Plus: KF3CT Assay for Interferon-gamma inducible Protein 10 (IP10) Biomarker Activity (AID 2283068). As to conditions: primary human keratinocytes with fibroblasts; actives raise or lower the signal. The method in brief: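 KF3CT co-culture (keratinocytes + foreskin fibroblasts), 24 h compound, IP-10 by ELISA; bidirectional fit vs DMSO baseline.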

Test [7] is described as follows: BSK_KF3CT_SRB: Viability Assessment in the BioMAP Diversity Plus: KF3CT Assay (AID 2283069).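 Further: read 24 h after compound addition.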 The settings on record: primary human keratinocytes with fibroblasts. The method in brief:
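Cytotoxicity was gauged by SRB staining (0.1% SRB, 10% TCA fixation, 560 nm) of parallel cultures at 24 h. The cells were primary human skin keratinocytes co-cultured with fibroblasts, and activity was fitted in both directions against DMSO.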

Read-out in test [8]: Interleukin-1 alpha (IL1a), IL1A (gene 3552)
Nature of the test: BSK_KF3CT_IL1a: BioMAP Diversity Plus: KF3CT Assay for Interleukin-1 alpha (IL1a) Biomarker Activity (AID 2283070). The settings on record: primary human keratinocytes with fibroblasts; actives raise or lower the signal. The method in brief:
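IL-1a was detected by ELISA 24 h after chemical treatment of a co-culture of human skin keratinocytes and foreskin fibroblasts. Gain or loss of signal was fitted against the DMSO baseline.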

Read-out in test [9]: TIMP metallopeptidase inhibitor 2 (TIMP2), TIMP2 (gene 7077)
Nature of the test: BSK_KF3CT_TIMP2: BioMAP Diversity Plus: KF3CT Assay for TIMP metallopeptidase inhibitor 2 (TIMP2) Biomarker Activity (AID 2283071). As to conditions: primary human keratinocytes with fibroblasts; actives raise or lower the signal. Put shortly: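 TIMP-2 measured by ELISA at 24 h in human keratinocyte/fibroblast primary co-cultures exposed to chemicals. Both increases and decreases were fitted against DMSO. Parallel cultures were stained with SRB for total protein as an overt-cytotoxicity check.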

Read-out in test [10]: Transforming growth factor beta 1 (TGFb1), TGFB1 (gene 7040)
Kind of test: BSK_KF3CT_TGFb1: BioMAP Diversity Plus: KF3CT Assay for Transforming growth factor beta 1 (TGFb1) Biomarker Activity (AID 2283072). The settings on record: primary human keratinocytes with fibroblasts; actives raise or lower the signal. The method in brief:
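ELISA quantifies TGF-b1 at 24 h post-dose in a primary human skin co-culture of keratinocytes and fibroblasts, with gain or loss judged against DMSO. Parallel SRB total-protein staining flags overt cytotoxicity.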

Read-out in test [11]: C-C motif chemokine 2 (Homo sapiens) (UniProt P13500)
Nature of the test: BSK_KF3CT_MCP1: BioMAP Diversity Plus: KF3CT Assay for Monocyte Chemoattractant Protein 1 (MCP1/CCL2) Biomarker Activity (AID 2283073). As to conditions: primary human keratinocytes with fibroblasts; actives raise or lower the signal. Put shortly:
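Human keratinocyte plus foreskin fibroblast primary co-culture exposed to chemical for 24 h. MCP-1 levels measured by ELISA. Bidirectional curve fitting relative to DMSO negative control as baseline.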

Read-out in test [12]: Matrix Metallopeptidase 9 (MMP9), MMP9 (gene 4318)
Nature of the test: BSK_KF3CT_MMP9: BioMAP Diversity Plus: KF3CT Assay for Matrix Metallopeptidase 9 (MMP9) Biomarker Activity (AID 2283074).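 On AC50: MMP9 protein level quantified by ELISA in the co-culture.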 As to conditions: primary human keratinocytes with fibroblasts; actives raise or lower the signal. The method in brief: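 MMP-9 quantified by ELISA after 24 h chemical treatment of primary human skin keratinocyte/fibroblast co-cultures; gain or loss fitted against DMSO, with parallel SRB staining (0.1% SRB, 560 nm) for overt cytotoxicity.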

Read-out in test [13]: urokinase plasminogen activator (uPA), PLAU (gene 5328)
Nature of the test: BSK_KF3CT_uPA: BioMAP Diversity Plus: KF3CT Assay for urokinase plasminogen activator (uPA) Biomarker Activity (AID 2283075). As to conditions: primary human keratinocytes with fibroblasts; actives raise or lower the signal. The method in brief: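 ELISA read-out of uPA 24 h after dosing human skin keratinocytes co-cultured with foreskin fibroblasts. Signal change fitted both ways relative to DMSO; sulforhodamine B on parallel cultures marks overt cytotoxicity.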

Read-out in test [14]: CD40, CD40 (gene 958)
Nature of the test: BSK_LPS_CD40: BioMAP Diversity Plus: LPS Assay for CD40 Biomarker Activity (AID 2283076). As to conditions: primary human HUVEC with PBMC; actives raise or lower the signal. The method in brief: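 Primary human umbilical vein endothelial cells co-cultured with peripheral blood mononuclear cells, LPS-stimulated, were dosed with chemical and read 24 h later. CD40 levels were measured by ELISA and fitted bidirectionally against DMSO as negative control and baseline.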

Read-out in test [15]: E-selectin (Homo sapiens) (UniProt P16581)
Nature of the test: BSK_LPS_Eselectin: BioMAP Diversity Plus: LPS Assay for Eselectin Biomarker Activity (AID 2283077). As to conditions: primary human HUVEC with PBMC; actives raise or lower the signal. Put shortly: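 Human umbilical vein endothelial cells co-cultured with peripheral blood mononuclear cells under LPS stimulation; E-selectin measured by ELISA 24 h after chemical dosing. Activity fitted bidirectionally against DMSO as negative control and baseline.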

Read-out in test [16]: Interleukin-8 (IL8), CXCL8 (gene 3576)
Nature of the test: BSK_LPS_IL8: BioMAP Diversity Plus: LPS Assay for Interleukin-8 (IL8) Biomarker Activity (AID 2283078). As to conditions: primary human HUVEC with PBMC; actives raise or lower the signal. Put shortly:
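Human umbilical vein endothelial cells co-cultured with PBMC were stimulated with LPS; IL-8 levels were measured by ELISA 24 h after chemical dosing. Activity was fitted bidirectionally against DMSO as negative control and baseline.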

Test [17] can be described thus: BSK_LPS_SRB: Viability Assessment in the BioMAP Diversity Plus: LPS Assay (AID 2283079).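 Further: total protein by sulforhodamine B absorbance as a cytotoxicity measure; measured one day after compound addition; fitted in both directions against DMSO so loss or gain of signal counts.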 The settings on record: primary human HUVEC with PBMC. Put shortly:
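Human umbilical vein endothelial cells co-cultured with PBMC (LPS system) were dosed for 24 h. Total protein was stained with 0.1% sulforhodamine B after 10% TCA fixation, read at 560 nm, and fitted bidirectionally against DMSO baseline.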

Read-out in test [18]: Interleukin-1 alpha (IL1a), IL1A (gene 3552)
Nature of the test: BSK_LPS_IL1a: BioMAP Diversity Plus: LPS Assay for Interleukin-1 alpha (IL1a) Biomarker Activity (AID 2283080). As to conditions: primary human HUVEC with PBMC; actives raise or lower the signal. Put shortly: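 Human umbilical vein endothelial cells co-cultured with peripheral blood mononuclear cells were LPS-stimulated and exposed to test chemicals for 24 h. IL-1 alpha was quantified by ELISA, with bidirectional curve fitting against DMSO as the negative control and baseline.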

Read-out in test [19]: Monocyte Chemoattractant Protein-1 (MCP1), CCL2 (gene 6347)
Kind of test: BSK_LPS_MCP1: BioMAP Diversity Plus: LPS Assay for Monocyte Chemoattractant Protein-1 (MCP1) Biomarker Activity (AID 2283081).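 On AC50: co-culture stimulated with LPS; secreted MCP-1 protein quantified by ELISA in culture supernatant.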 The settings on record: primary human HUVEC with PBMC; actives raise or lower the signal. The method in brief: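 HUVEC plus PBMC co-culture (human primary cells, LPS system) exposed to test chemical for 24 h; MCP-1 measured by ELISA. Bidirectional curve fitting against DMSO baseline; parallel SRB total-protein staining flags overt cytotoxicity.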

Test [20] is described as follows: BSK_LPS_PGE2: BioMAP Diversity Plus: LPS Assay for Prostaglandin E2 (PGE2) Biomarker Activity (AID 2283082). The settings on record: primary human HUVEC with PBMC; actives raise or lower the signal. Put shortly: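 PGE2 release measured by ELISA in an LPS-activated co-culture of human umbilical vein endothelial cells and peripheral blood mononuclear cells, read at 24 h post-dosing. DMSO served as baseline for bidirectional curve fitting.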

One may read the AC50 as the concentration at which the activity in the assay is half-maximal.

Active and inactive are the calls of the source. How the source made its calls: active means hit-call score of the fitted dose curve at least 0.9, where 1 is the maximum; inactive means score below 0.9.

Sequence of E-selectin (Homo sapiens) (P16581 whole entry, looked up): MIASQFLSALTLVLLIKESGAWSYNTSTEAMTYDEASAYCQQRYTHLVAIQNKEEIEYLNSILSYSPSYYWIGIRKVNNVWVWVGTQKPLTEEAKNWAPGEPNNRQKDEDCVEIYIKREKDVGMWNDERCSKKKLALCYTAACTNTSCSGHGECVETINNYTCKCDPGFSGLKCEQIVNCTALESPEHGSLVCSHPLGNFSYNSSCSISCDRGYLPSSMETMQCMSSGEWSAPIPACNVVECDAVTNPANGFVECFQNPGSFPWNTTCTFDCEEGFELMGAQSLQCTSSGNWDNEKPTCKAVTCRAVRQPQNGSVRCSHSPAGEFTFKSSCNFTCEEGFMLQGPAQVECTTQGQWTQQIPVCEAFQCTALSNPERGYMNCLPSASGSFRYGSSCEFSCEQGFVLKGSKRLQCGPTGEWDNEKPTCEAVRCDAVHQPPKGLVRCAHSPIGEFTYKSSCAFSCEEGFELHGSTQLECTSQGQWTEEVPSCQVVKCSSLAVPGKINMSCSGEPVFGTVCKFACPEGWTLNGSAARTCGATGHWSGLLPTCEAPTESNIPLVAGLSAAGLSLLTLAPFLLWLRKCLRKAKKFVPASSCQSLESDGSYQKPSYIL

Consider `OCC(CO)(CO)CO`, for which the result in [1], in test [2], in [3], in test [4], in test [5] and in [6] was inactive. Also, the outcome in test [7], in test [8], in test [9], in test [10], in test [11] and in test [12] was inactive. Further, the result in [13], in test [14], in test [15], in [16], in test [17] and in test [18] was inactive. Moreover, the result in [19] and in test [20] was inactive.

Turning to `COc1cc2c(c(OC)c1OC)-c1ccc(OC)c(=O)cc1[C@@H](NC(C)=O)CC2`, the outcome in [1], in test [4], in [5], in test [6], in test [7] and in [8] was inactive. The outcome in test [9], in test [10], in test [11], in test [13], in test [15] and in test [16] was inactive. Also, the outcome in [19] and in [20] was inactive. For the same compound, the AC50 in [2] is 2.82 µM (active); in test [3] it was 2.32 µM (active); in [12] it was 0.548 µM (active); in [14] it was 0.148 µM (active); in [17], 0.245 µM (active); in test [18] it was 0.827 µM (active).

As to `O=c1[nH]cnc2c1ncn2[C@H]1CC[C@@H](CO)O1`, the result in test [1], in test [2], in test [3], in test [4], in test [5] and in [6] was inactive. Moreover, the outcome in [7], in test [8], in test [9], in test [10], in test [11] and in [12] was inactive. In addition, the result in test [13], in test [14], in test [15], in test [16], in test [17] and in [18] was inactive. Further, the outcome in test [19] and in test [20] was inactive.

As for `C=CCc1cc(S(=O)(=O)c2ccc(O)c(CC=C)c2)ccc1O`, the AC50 in [1] is 30.7 µM (active); in test [2] it was 31 µM (active); in [3] it was 15 µM (active); in [4] it was 10.2 µM (active); in test [5] it was 23.7 µM (active); in [6], 13.8 µM (active). Also, the AC50 in [7] is 26.5 µM (active); in [8], 30 µM (active); in [9] it was 17.3 µM (active); in [11] it was 24.4 µM (active); in test [12], 10.3 µM (active); in test [13] it was 30.4 µM (active). Moreover, the AC50 in test [14] was 11.7 µM (active); in test [15], 29.2 µM (active); in [16] it was 16.2 µM (active); in [17], 14.7 µM (active); in [18], 30.6 µM (active); in test [19], 15.8 µM (active). The AC50 in [20] was 32.3 µM (active). The outcome in test [10] was inactive.

Consider `CCCCCCCC/C=C\CCCCCCCC(=O)OC[C@@H](O)[C@H]1OC[C@H](O)[C@H]1O`, for which the outcome in [1], in test [2], in [3], in test [4], in test [5] and in test [6] was inactive. Also, the result in test [7], in test [8], in test [9], in test [10], in test [11] and in test [12] was inactive. Further, the result in test [13], in [14], in test [15], in [16], in [17] and in test [18] was inactive. The outcome in test [19] and in test [20] was inactive.

`O=S(=O)(O)c1ccc(N=Nc2c(O)ccc3cc(S(=O)(=O)O)ccc23)cc1`: the result in test [1], in [2], in test [3], in test [4], in [5] and in [6] was inactive. Moreover, the outcome in test [7], in [8], in test [9], in [10], in [11] and in [12] was inactive. For the same compound, the result in [13], in [14], in test [15], in test [16], in test [17] and in [18] was inactive. The result in test [19] and in test [20] was inactive.
